# This is a sample that favours compounds with a hit; in the whole collection about 2.1% have one here.
# eIF4H FP inh: inhibitors of RNA binding by human eIF4H | Q15056 | 290,000 tested, 0.94% active | AID 2012 | inhibition, % at 35 µM | eIF4H fluorescence polarization binding assay;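 further: calls also rest on retests at 20 µM and on dose response follow-up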
# MLLE-PAM2 inh: blocks PAM2 peptide binding to the PABP1 MLLE domain; P11940; GST-MLLE / FITC-PAM2 fluorescence polarization; inhibition, % at 20 µM; 360,000 tested, 0.36% active; AID 588489; in the data active means inhibition above about 35%, passing the limit was not always enough;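 further: plate controls were DMSO wells with GST-MLLE for no effect and wells lacking GST-MLLE protein for full effect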
# PABP FP inh: PABP-poly(A) binding inhibition. P11940. 290,000 tested, 1% active. PABP-poly(A) RNA binding, fluorescence polarization. inhibition, % at 35 µM. AID 2014;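 further: calls also rest on retests at 20 µM and on dose response follow-up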
# NRP1-CendR mod: modulators of CendR peptide binding to human neuropilin-1 | inhibition, % at 25 µM | O14786 | FAM-RPARPAR peptide binding to NRP-1, fluorescence polarization | 360,000 tested, 0.85% active;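 active means inhibition or corrected inhibition above about 18%, plus a signal ratio from 0.5 to 1.5, limit read from the data, passing the limit was not always enough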
# Active calls of the source: *; ? = inconclusive; · = no result shown; + = active, no number; ! = a repeat was not active. Unless noted, how the calls were made is not given here.
SMILES,eIF4H FP inh,MLLE-PAM2 inh,PABP FP inh,NRP1-CendR mod
O=C(CN1CCN(c2ccccn2)CC1)Nc1ccc(Oc2ccccc2)cc1,+,4,52,-2
CC(C)C/C(O)=C/c1nc2cc(Cl)ccc2oc1=O,79*,13,+,-10
O=c1c(-c2ccc(O)cc2)coc2c([C@@H]3O[C@H](CO)[C@@H](O)[C@H](O)[C@H]3O)c(O)ccc12,·,10,·,24*
O=c1[nH]c(Nc2ccc(F)cc2)cc2ccccc12,21,2,70*,-22
Cn1c(SCC(=O)NC(=O)NCc2ccco2)nnc1-c1ccccc1,92*,0,37*,-18
CCC(=O)NC(=S)Nc1ccc(NC(=O)c2ccc([N+](=O)[O-])cc2)cc1,-6,13,0,-5
CCCCC1=CC2=C(c3ccco3)C(=O)C(C)(OC(=O)c3ccc(OC)cc3)C(=O)C2=CN1c1ccccc1 (stereo not drawn),111,-2,81*,-29
CCCCn1c(N)c(C(=S)NC(=O)CC(C)(C)C)c(=O)n(C)c1=O,-1,48*,7,-1
CCn1c(C)cc(=S)c2ccccc21,0,40*,21,11
O=C(O)CCc1ccc(-c2cccs2)o1,70*,31,36*,-15
O=c1oc2c(-c3cccc(F)c3)cc(O)cc2s1,-8,2,-8,33*
CC(=O)NNC(=S)NC(=O)c1cccc([N+](=O)[O-])c1,-6,19,-11,4
O=C(N/N=C/c1cn(Cc2ccccc2)c2ccccc12)c1cc(O)cc(O)c1,62*,-5,26,8
CC(C)OCCCNC(=O)c1sc(=S)n(C)c1N,-10,41*,14,-1
O=C(COC(=O)Cc1ccc(Br)cc1)NCc1cccs1,·,-4,·,12
Cc1cc(C)cc(NC(=O)C(C)N2C(=O)c3ccccc3C2=O)c1 (stereo not drawn),-5,-6,-2,-3
CC1(C)CC(=O)C2=C(C1)Oc1ncn3nc(-c4cccnc4)nc3c1C2c1ccccc1 (stereo not drawn),2,2,13,31*
CCCN(CC(=O)Nc1ccc(C(C)=O)cc1)CC(=O)Nc1ccccc1C,?,-21,56*,8
COc1c(N2C[C@@H]3CCCN[C@@H]3C2)c(F)cc2c(=O)c(C(=O)O)cn(C3CC3)c12,·,-5,·,-11
NC(=O)c1sc2nc(-c3cccnc3)ccc2c1N,-10,15,11,-30
CCOC(=O)N1CCc2[nH]c3ccc(C)cc3c2C1,6,56*,15,24
O=C(CNC(=O)c1ccc(Cl)cc1Cl)OCCCn1c(=O)[nH]c2ccccc21,·,21,·,7
CNC(=O)CC1C(=O)N(c2ccc(OC)cc2)C(=S)N1NC(=O)c1cccc(F)c1 (stereo not drawn),-9,-2,-2,1
Cc1[nH]nc2c1C(c1ccc(F)cc1)C(C#N)=C(N)O2 (stereo not drawn),2,7,-6,-27
O=C1NC[C@H](CCCCN2C[C@H](Cc3ccccc3)N(CCC3CCCCC3)C(=O)C2=O)N(CC2CCCCC2)C1=O,·,·,·,-10
SMILES,eIF4H FP inh,MLLE-PAM2 inh,PABP FP inh,NRP1-CendR mod
Cc1ccc(NC(=O)C(C)N2CCCc3ccccc32)cc1S(=O)(=O)N1CCOCC1 (stereo not drawn),·,-9,·,-2
COCCn1c(SCc2nc3sc(C(=O)OC)c(C)c3c(=O)[nH]2)nc2ccccc21,53,-88,24,-54
CCc1nc2c(OCc3cccc(Cl)c3)cccn2c1N(C)C(=O)c1ccncc1,·,-5,·,0
Cc1c(NC(=O)CSCc2ccc(Br)cc2)c(=O)n(-c2ccccc2)n1C,+,-14,75*,8
O=C(Nc1cccc2ccccc12)N1CC=CCC1,81*,-8,95*,3
CNC(=S)N(C)/N=C1/C(=O)N(Cc2c(Cl)cccc2Cl)c2ccccc21,·,-65,·,-3
Cc1ccccc1NC(=O)NC1(C(=O)NCC2CCCO2)CCCCC1 (stereo not drawn),-7,12,-2,-6
CCNC(=O)c1cc2c(c(-c3cccc(-c4ccccc4F)c3)n1)[C@@H](CCO)N(C(=O)CC)C2,·,·,·,-3
COc1ccc2nc3cc(Cl)ccc3c(C#N)c2c1,32,54*,34,1
CCCNc1c(F)c(F)c2c(C)c3ccccc3nc2c1F,101*,121,46*,131
Cc1onc(-c2ccccc2)c1C(=O)N1CCCCCC1,-14,6,-7,4
CCCS(=O)(=O)N1CCC(Cc2ccc(OC)cc2)(C(=O)OCC)CC1,7,1,1,39*
CC1(OC(=O)CCc2ccccc2)C(=O)C=C2C=C(c3ccc(C#N)cc3)N(C3CC3)C=C2C1=O (stereo not drawn),65,-21,38*,-3
COc1cccc(NC(=O)C2(C)CCN2CCc2ccccc2)c1 (stereo not drawn),·,-16,·,-2
COc1ccc(NS(=O)(=O)c2csc(C(=O)N3CCCC3)c2)c(OC)c1,-3,10,13,19*
COc1ccc(CCNC(=O)c2ccc(Cl)c(S(=O)(=O)N3CCCCCC3)c2)cc1,·,4,·,-2
COc1cc(NC(C)CCCNC(C)C)c2ncccc2c1OC (stereo not drawn),·,44*,·,24*
N#CC(C#N)=Cc1cc2ccccc2nc1N1CCCCC1,52,3,-3,33*
CCc1ccc([C@@H]2CC=C(C(=O)O)[C@H](c3ccc(F)cc3)N2S(=O)(=O)c2ccc(C)cc2)cc1,·,7,·,-8
C/C(=C\c1ccc2c(c1)OCO2)C1Nc2cccc3cccc(c23)N1,·,6,·,17*
O=C(NN=Cc1ccccc1C(=O)O)c1cccc(S(=O)(=O)Nc2cccc(C(F)(F)F)c2)c1,·,5,·,-12
Cc1ccc(N(C)S(=O)(=O)c2cccc(C(=O)NNC(=O)c3ccncc3)c2)cc1,·,6,·,-1
O=C(O)c1cnn(-c2ccccc2)c1-c1ccccc1,-1,3,0,4
COc1c2c(c3c(c1OC)c(=O)c1ccccc1n3C)OCO2,·,55*,·,26*
O=C(c1cccc(C(F)(F)F)c1)N1CCC(=O)N(C(CO)Cc2ccccc2)CC1 (stereo not drawn),·,-4,·,7
SMILES,eIF4H FP inh,MLLE-PAM2 inh,PABP FP inh,NRP1-CendR mod
O=C(CCCCl)Oc1ccc2cc(-c3ccc4ccccc4n3)c(=O)oc2c1,52*,16,-12,-14
O=C(CCS(=O)(=O)c1ccc(Cl)cc1)NCCC1=CCCCC1,-12,-16,-6,1
O=C(NC(=S)NC1CCSC1=O)c1cccc([N+](=O)[O-])c1 (stereo not drawn),-6,42*,7,10
CCOc1cc(N2CCOCC2)c(OCC)cc1NC(=O)CN1CCCC(C)C1 (stereo not drawn),?,-10,77*,6
COCCn1nnnc1SCC(=O)c1ccc(F)cc1,-4,-44,2,-3
O=C(NC(=S)Nc1ccccc1N1CCCCC1)c1ccco1,2,43*,32,6
COc1ccc(NC(=O)c2cc(C3CCCCN3C(=O)c3cc(C(C)(C)C)nn3C)on2)c(C)c1 (stereo not drawn),·,1,·,0
CCCCCN1CC(O)=C(c2nc3ccccc3[nH]2)C1=N,6,-11,-3,11
Cc1cc(C)nc(Nc2nc(-c3ccccc3)cs2)n1,-12,8,-12,2
Cc1ccc([C@@H]2C[C@H]3[C@@H](CN2S(=O)(=O)c2ccc(Cl)cc2)C(=O)C[C@@H](c2ccccc2)N3S(=O)(=O)c2ccc(C)cc2)cc1,·,3,·,7

# Compound activity from PubChem.
